Compound activity (PubChem)
M1 ag parental: counter-screen for M1 agonists: effect in parental CHO-K1 cells; Fluo-8 calcium fluorescence; scaled to maximal ATP response, vehicle zero; activation, % at 3 µM; 0.48% of 360,000 active; AID 602248; in the data active = activation above about 15%;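 note: untransfected CHO-K1 host cells lacking M1 receptor as counterscreen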
M1 PAM: positive allosteric modulators of human M1 muscarinic receptor. activation, % at 3 µM. P11229. 0.088% of 360,000 active. CHO-K1 hM1, Fluo-8 calcium fluorescence, ACh EC20; 0% = ACh EC20, 100% = maximal ACh; in the data active = activation above about 19%, passing the limit was not always enough
Target sequence (P11229 whole entry, looked up): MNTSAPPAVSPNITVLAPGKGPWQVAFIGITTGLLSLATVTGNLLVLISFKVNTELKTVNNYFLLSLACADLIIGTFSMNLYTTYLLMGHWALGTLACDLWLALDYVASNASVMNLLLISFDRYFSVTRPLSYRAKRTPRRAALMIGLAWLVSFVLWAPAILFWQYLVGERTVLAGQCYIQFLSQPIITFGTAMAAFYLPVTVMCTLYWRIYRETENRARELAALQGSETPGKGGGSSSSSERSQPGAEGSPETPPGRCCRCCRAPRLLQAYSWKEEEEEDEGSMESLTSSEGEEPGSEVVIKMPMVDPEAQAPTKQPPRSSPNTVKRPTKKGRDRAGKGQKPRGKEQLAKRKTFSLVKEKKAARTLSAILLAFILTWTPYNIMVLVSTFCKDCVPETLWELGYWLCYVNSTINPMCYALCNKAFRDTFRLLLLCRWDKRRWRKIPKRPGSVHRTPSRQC
CHO-K1 Ca antag: nonselective inhibitor or artifact in parental CHO-K1 cells; inhibition, % at 3 µM; AID 602250; 0.6% of 360,000 active; ATP-induced calcium, Fluo-8 fluorescence;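 active = inhibition above a per-plate cutoff, the plate's mean sample inhibition plus 3 SD, cut at about 24% in these data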;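 note: 0% = DMSO plus EC80 ATP and 100% = DMSO alone without ATP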
M1 ag: agonists of human M1 muscarinic receptor | 0.33% of 360,000 active | activation, % at 3 µM | CHO-K1 hM1, Fluo-8 calcium fluorescence, agonist mode; 0% DMSO, 100% acetylcholine EC100;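 active = activation above the run's mean compound activation plus 3 SD, cut at about 16% in these data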;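 note: peak over basal fluorescence ratio within a 140 s kinetic read after compound addition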
CHO-K1 Ca PAM: M1 PAM counterscreen hit in parental CHO-K1 cells; ATP EC20, Fluo-8 calcium fluorescence; 0% at ATP EC20, 100% at ATP max; activation, % at 3 µM; 0.02% of 360,000 active; AID 602247;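 active = activation above the run cutoff, the mean activation of all test compounds plus 3 SD, cut at about 40% in these data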;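 note: peak over basal fluorescence ratio in a 140 s read after ATP addition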
CHRM1 antagonist: blocks human M1 muscarinic receptor; P11229; CHO-K1 hM1, Fluo-8 calcium fluorescence, ACh EC80 antagonist; inhibition, % at 3 µM; 1.3% of 360,000 active; AID 588852;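 active = percent inhibition above its own plate's cutoff, namely the mean of that plate's compound wells plus 3 SD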;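 note: peak over basal fluorescence ratio during 140 s after agonist addition; 0% = ACh EC80 plus DMSO and 100% = DMSO alone without agonist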
* hit, by the source's call. A selection: hits, their analogues and other compounds. The true share with any hit is near 2.4%.

`COc1ccc(Cl)cc1C(=O)C1CCCN(CCO)C1` (stereo not given) gave M1 ag parental 0, M1 PAM 11, CHO-K1 Ca antag -6, M1 ag -15, CHO-K1 Ca PAM 18 and CHRM1 antagonist 8.
O=C(c1ccc2c(c1)OCO2)C1CCCN(Cc2ccc(F)c(F)c2)C1 (stereo not given) was read as M1 ag parental 0, M1 PAM -24, CHO-K1 Ca antag -12, M1 ag -7, CHO-K1 Ca PAM 15 and CHRM1 antagonist 70*.
O=C(NCCN1CCC2(CC1)C(=O)NCN2c1cccc(F)c1)c1ccc2ccccc2c1 was read as M1 ag parental 41*, CHO-K1 Ca antag 93* and CHO-K1 Ca PAM -19.
Screening C[N+](C)(C)Cc1ccccc1 returned M1 ag parental 1, M1 PAM -29, CHO-K1 Ca antag 2, M1 ag 76*, CHO-K1 Ca PAM -3 and CHRM1 antagonist 56.
O=C(c1ccc2c(c1)N(Cc1ccc(F)cc1)CCS2)N1CCC2(CC1)OCCO2 was read as M1 ag parental 3, M1 PAM 4, CHO-K1 Ca antag -10, M1 ag -5, CHO-K1 Ca PAM 1 and CHRM1 antagonist -8.
Screening N#Cc1ccc(NC(=O)CN2CCCC2)cc1Cl returned M1 ag parental 3, M1 PAM 1, CHO-K1 Ca antag -14, M1 ag -5, CHO-K1 Ca PAM 9 and CHRM1 antagonist -1.
Screening CN1C2CCC1CC(OC(=O)c1ccc(Cl)cc1)C2 (stereo not given) returned M1 ag parental 7, M1 PAM -22, CHO-K1 Ca antag 0, M1 ag -5, CHO-K1 Ca PAM 18 and CHRM1 antagonist 77*.
Screening Oc1ccc(Cl)cc1 returned M1 ag parental 1, M1 PAM 5, CHO-K1 Ca antag 1, M1 ag 0, CHO-K1 Ca PAM 9 and CHRM1 antagonist -39.
CCOC(=O)C1(CCCc2ccccc2)CCN(C2CCCC2)CC1 was read as M1 ag parental 1, M1 PAM -18, CHO-K1 Ca antag 5, M1 ag -14, CHO-K1 Ca PAM -2 and CHRM1 antagonist 12.
`Cc1ccc(CN2C3CCCC2CC(NC(=O)Nc2cccc(F)c2)C3)cc1` (stereo not given) gave M1 ag parental 7, M1 PAM -18, CHO-K1 Ca antag -6, M1 ag -5, CHO-K1 Ca PAM 10 and CHRM1 antagonist 38*.
Screening COc1ccccc1CNCCc1cccc(Cl)c1 returned M1 ag parental 7, M1 PAM 3, CHO-K1 Ca antag 7, M1 ag 0, CHO-K1 Ca PAM 12 and CHRM1 antagonist -11.
Clc1cccc(N2CCNCC2)c1 was read as M1 ag parental 0, M1 PAM -6, CHO-K1 Ca antag 26*, M1 ag -3, CHO-K1 Ca PAM -8 and CHRM1 antagonist -5.
Screening O=C(COc1ccccc1Cl)N1CCCC(N2CCN(c3ccc(F)cc3)CC2)C1 (stereo not given) returned M1 ag parental 15*, M1 PAM -3, CHO-K1 Ca antag 15, M1 ag -2, CHO-K1 Ca PAM 7 and CHRM1 antagonist 0.
Cc1ccc(C2CC3CCC(C2)N3Cc2ccccc2F)cc1 (stereo not given) was read as M1 ag parental 1, M1 PAM -22, CHO-K1 Ca antag 5, M1 ag -8, CHO-K1 Ca PAM -12 and CHRM1 antagonist 30.
Screening Cc1nc2ccc(Br)cc2c(=O)n1-c1ccc([N+](=O)[O-])c(C(F)(F)F)c1 returned M1 ag parental 13, M1 PAM -13, CHO-K1 Ca antag 19, M1 ag 5, CHO-K1 Ca PAM -11 and CHRM1 antagonist 36*.
For O=c1cccc2n1C[C@@H]1C[C@@H]2CN(CC(O)c2ccc([N+](=O)[O-])cc2)C1 (stereo not given in full) the results were M1 ag parental 0, M1 PAM 0, CHO-K1 Ca antag 6, M1 ag -1, CHO-K1 Ca PAM -22 and CHRM1 antagonist -1.
